Test results from PubChem BioAssay AID529 (NMMLSC, 2006).
Out of some 24,000 compounds screened, about 50 (0.2%) were called active. Inconclusive results (about 9%) are left out.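 The calls were made as follows: active = inhibition above 50%; inconclusive = compound itself fluorescent, judged against control cell fluorescence; inactive = the rest.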 For the sample, actives were picked, then their nearest neighbours and some compounds at random.

target: Integrin alpha-4 (Homo sapiens) (UniProt P13612); experiment: blockers of LDV-FITC ligand binding on VLA-4 – Jurkat cells, Mn2+ activated, primary screen (AID 529); conditions: LDV-FITC binding with Mn2+, flow cytometry, hits give high values, 100% = Mn2+-driven binding gain fully reversed, screened at 10 µM (by protocol);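 also: 0% = Mn2+ stimulated cells lacking compound and 100% = ligand binding without Mn2+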
Sequence (P13612 whole entry, looked up): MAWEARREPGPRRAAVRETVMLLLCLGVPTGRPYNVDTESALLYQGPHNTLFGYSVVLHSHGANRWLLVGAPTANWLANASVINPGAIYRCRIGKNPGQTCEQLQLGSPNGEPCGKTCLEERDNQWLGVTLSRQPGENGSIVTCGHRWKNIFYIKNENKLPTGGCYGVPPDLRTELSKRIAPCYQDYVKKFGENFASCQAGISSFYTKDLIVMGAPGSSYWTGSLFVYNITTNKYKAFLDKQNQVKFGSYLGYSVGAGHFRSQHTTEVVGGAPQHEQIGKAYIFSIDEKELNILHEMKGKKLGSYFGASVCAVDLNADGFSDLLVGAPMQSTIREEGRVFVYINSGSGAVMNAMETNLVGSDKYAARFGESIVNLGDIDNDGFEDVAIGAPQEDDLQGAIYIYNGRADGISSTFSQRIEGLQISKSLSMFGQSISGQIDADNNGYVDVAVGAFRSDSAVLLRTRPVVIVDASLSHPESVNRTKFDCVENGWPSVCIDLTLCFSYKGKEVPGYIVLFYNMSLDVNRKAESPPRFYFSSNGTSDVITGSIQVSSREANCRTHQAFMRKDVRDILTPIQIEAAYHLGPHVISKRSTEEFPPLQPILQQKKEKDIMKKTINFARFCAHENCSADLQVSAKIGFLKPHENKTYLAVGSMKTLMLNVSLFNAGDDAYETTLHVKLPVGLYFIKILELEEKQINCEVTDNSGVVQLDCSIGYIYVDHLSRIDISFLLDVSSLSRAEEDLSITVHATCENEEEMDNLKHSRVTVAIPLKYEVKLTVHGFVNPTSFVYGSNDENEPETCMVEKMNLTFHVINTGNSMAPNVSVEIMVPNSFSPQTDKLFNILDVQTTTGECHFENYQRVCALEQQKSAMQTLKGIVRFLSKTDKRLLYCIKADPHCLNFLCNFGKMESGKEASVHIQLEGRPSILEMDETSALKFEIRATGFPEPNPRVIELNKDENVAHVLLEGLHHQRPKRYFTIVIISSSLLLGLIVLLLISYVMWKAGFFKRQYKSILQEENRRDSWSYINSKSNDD

inhibition, inactive:
CCOc1ccc(OCC)c(NC(=O)CN(C)S(=O)(=O)c2cccc3nsnc23)c1 5%
CC1CCCCC1NC(=O)CCS(=O)(=O)c1cccc2nonc12 (configuration not stated) 12%
O=S1(=O)CCN2C(=N1)SC1=C2CCN(Cc2ccccc2)C1 4%
Cn1c(=O)cc(OCCCC(=O)N2CCN(Cc3ccc4c(c3)OCO4)CC2)c2ccccc21 7%
COc1ccc(C2CC(c3ccc(C)cc3)Nc3ncnn32)cc1 (configuration not stated) -3.7%
O=C(NCc1cccs1)c1ccc2c(c1)ncn2C1CCCC1 -10%
O=C(NCc1ccc2c(c1)OCO2)c1cc2c(s1)CS(=O)(=O)C2 -4%
O=c1ccn(Cc2ccccc2Cl)cc1 -16%
Cn1c(=O)cc(SCC(=O)N2CCCC2)c2cc(Cl)ccc21 2%
CSC1=NCCN1C(=O)c1ccc(S(=O)(=O)N2CCOCC2)cc1 1%
CCCCC(CC)C(=O)Nc1ccc(Cl)cn1 (configuration not stated) -17.5%
COc1ccc(C2C(C(=O)Nc3ccccc3OC)=C(C)Nc3nnnn32)c(OC)c1 (configuration not stated) 3%
O=C(CN1CCN(CC(=O)Nc2ccc3c(c2)OCO3)CC1)Nc1ccc(F)cc1 14%
COc1ccccc1-n1cnc2cc(C(=O)NCC3CCCO3)ccc21 (configuration not stated) -11%
CC(NC(=O)CN1CCN(Cc2ccc(Cl)cc2)C1=O)c1ccc2c(c1)OCCO2 (configuration not stated) 4%
COc1cccc(N2C(=O)C3CCCN3C2c2ccc(F)cc2)c1 (configuration not stated) -5%
OCCNCCCCOc1ccccc1F -13.5%
O=C(CCCN1C(=O)C2C3C=CC(C3)C2C1=O)N1CCN(c2ccccc2)CC1 (configuration not stated) 21%
CCOC(=O)CN1CC23C=CC(O2)C(C(=O)Nc2ccc(F)cc2)C3C1=O (configuration not stated) -44.5%
COc1ccc(C2CC(c3ccc(Cl)cc3Cl)Nc3nc(N)nn32)cc1OC (configuration not stated) -5%
CCCCNC(=O)c1c[nH]c2ccc(S(=O)(=O)Nc3ccc(OCC)cc3)cc2c1=O -22.5%
CCCn1cc(SCC(N)=O)c2ccccc21 -4%
Cc1cc(C)cc(N(CC(=O)NCC2CCCO2)S(=O)(=O)c2c(C)noc2C)c1 (configuration not stated) -10%
O=C(CN1C(=O)CCS(=O)(=O)c2ccccc21)NCc1ccc(F)cc1 -3%
O=C(Nc1nc2ccc(S(=O)(=O)N3CCCC3)cc2s1)C1CCCO1 (configuration not stated) -33.5%
Cc1oc(C)c(C(=O)NCCCC(=O)O)c1C(=O)NCCCC(=O)O 5%
COc1ccc(NC(=O)c2c(SC)nsc2SC)cc1 -23%
Cc1c(C(=O)Nc2ccccc2Cl)oc2ccc(S(=O)(=O)N3CCC4(CC3)OCCO4)cc12 -8%
CCOC(=O)N1CCC(NC(=O)c2cnn3ccccc23)CC1 2.5%
COc1ccc(Cl)cc1S(=O)(=O)N1CCN(CC(=O)C(C)(C)C)CC1 14%
Cc1cccc(NC(=O)CSc2nnc(NC(=O)CN3CCOCC3)s2)c1 -21%
COCCn1c(=O)[nH]c2cc(C(=O)NCc3cccnc3)ccc2c1=O -22%
CCCCOC(=O)Nc1nccs1 15.3%
CCOCCCN1C(=O)CN(C2CCCCC2)C(=O)C1c1ccc(OCC)c(OC)c1 (configuration not stated) 7%
N#CC1=C(N)Oc2cc(O)ccc2C1C1CCCCC1 (configuration not stated) -8%
O=C(Nc1ccn(Cc2ccc(F)cc2)n1)c1ccncc1 4%
CN(C)S(=O)(=O)c1cccc(C(=O)Nc2cccnc2)c1 -37.5%
O=C(CSc1nc2ncccc2[nH]1)Nc1ccc2c(c1)OCCO2 -23%
CCCOC(=O)c1[nH]c2c(c1C)C(=O)CC(c1cc(OC)c(OC)c(OC)c1)C2 (configuration not stated) -2%
CCCCOc1ccc(C(=O)NCc2ccco2)cc1 -20.5%
CC1(C)CC(O)C(CCC(O)c2ccccc2)C(C)(C)N1 (configuration not stated) -6%
N#Cc1ccc(COC(=O)Cn2nnc(-c3ccccc3)n2)cc1 -9.5%
